Consider one sequence from paper PMC7862700, “An all-to-all approach to the identification of sequence-specific readers for epigenetic DNA modifications on cytosine”.

Experiment in all cases: DAPPL (digital affinity profiling via proximity ligation, sequencing); 10 mM Tris-HCl pH 7.5, 50 mM NaCl, 1 mM DTT, 4% glycerol, room temperature, 30 min; GST-TFs on glutathione beads, 16-mer random dsDNA library, 0.1% formaldehyde crosslink after washing; high values mean tight binding
For assay [1], the target named is T1, FEV (Homo sapiens, UniProt Q99581 1-238).
T1 sequence: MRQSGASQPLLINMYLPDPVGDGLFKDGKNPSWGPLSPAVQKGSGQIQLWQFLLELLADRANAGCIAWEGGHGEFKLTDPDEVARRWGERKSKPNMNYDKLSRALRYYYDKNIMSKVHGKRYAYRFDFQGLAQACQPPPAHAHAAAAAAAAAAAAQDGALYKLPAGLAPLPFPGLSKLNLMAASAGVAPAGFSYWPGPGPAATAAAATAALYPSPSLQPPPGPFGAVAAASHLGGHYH
The conditions noted are these: protein: recombinant; tags: N-terminal GST; dsDNA, one strand shown. Summed up:
(§1)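 Binding signal is defined as a hexamer's read frequency for one factor over its frequency for the tag-only sample. To obtain reads, GST-fused human transcription factors were expressed in yeast, captured on glutathione beads, barcoded with DNA and pooled with that sample. Pools met 200 nmole of a 16-mer random double-stranded DNA library in Tris/NaCl/DTT/glycerol buffer for 30 min at room temperature before washing, 0.1% formaldehyde crosslinking, proximity ligation (BsaI/T4 ligase, 1 h, 37 °C), PCR and Illumina NextSeq500 sequencing.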

In assay [2] the target is ETV5 (Homo sapiens, UniProt P41161 1-510). The settings on record: protein: recombinant; tags: N-terminal GST; dsDNA, one strand shown. The method in brief:
as §1

The target in assay [3] is HSF1 (Homo sapiens, UniProt Q00613 1-529). The conditions noted are these: protein: recombinant; tags: N-terminal GST; chain copies: 3; dsDNA, one strand shown. The method in brief: as §1
Sequence of HSF1 (Q00613 whole entry): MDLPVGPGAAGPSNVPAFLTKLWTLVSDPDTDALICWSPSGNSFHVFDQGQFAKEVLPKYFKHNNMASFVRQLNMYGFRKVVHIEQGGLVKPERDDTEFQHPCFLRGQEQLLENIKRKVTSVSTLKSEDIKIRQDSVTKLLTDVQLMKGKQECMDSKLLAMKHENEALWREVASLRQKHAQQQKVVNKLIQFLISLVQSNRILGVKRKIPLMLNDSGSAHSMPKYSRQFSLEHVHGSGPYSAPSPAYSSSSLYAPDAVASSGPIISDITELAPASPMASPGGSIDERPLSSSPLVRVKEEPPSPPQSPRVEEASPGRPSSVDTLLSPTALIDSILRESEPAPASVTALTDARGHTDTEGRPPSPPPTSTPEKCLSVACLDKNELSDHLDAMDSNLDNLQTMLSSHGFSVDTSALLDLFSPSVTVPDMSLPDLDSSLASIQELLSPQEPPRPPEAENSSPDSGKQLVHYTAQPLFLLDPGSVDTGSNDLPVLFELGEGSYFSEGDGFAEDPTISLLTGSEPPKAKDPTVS
The target of assay [4] is T2, SPIC (Homo sapiens, UniProt Q8N5J4 1-248).
T2 sequence: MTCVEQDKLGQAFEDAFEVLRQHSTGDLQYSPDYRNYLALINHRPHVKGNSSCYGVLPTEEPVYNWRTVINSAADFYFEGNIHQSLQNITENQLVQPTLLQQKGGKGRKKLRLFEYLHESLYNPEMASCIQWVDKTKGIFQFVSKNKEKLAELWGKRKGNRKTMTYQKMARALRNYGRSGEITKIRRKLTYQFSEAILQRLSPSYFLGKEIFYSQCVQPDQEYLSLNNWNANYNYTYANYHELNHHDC
The settings on record: protein: recombinant; tags: N-terminal GST; dsDNA, one strand shown. The method in brief: as §1

For assay [5], the target named is ELF4 (Homo sapiens, UniProt Q99607 1-663). The settings on record: protein: recombinant; tags: N-terminal GST; dsDNA, one strand shown. The method in brief:
as §1

Assay [6] addresses T3, ELK4 (Homo sapiens, UniProt P28324-2 1-405).
T3 sequence: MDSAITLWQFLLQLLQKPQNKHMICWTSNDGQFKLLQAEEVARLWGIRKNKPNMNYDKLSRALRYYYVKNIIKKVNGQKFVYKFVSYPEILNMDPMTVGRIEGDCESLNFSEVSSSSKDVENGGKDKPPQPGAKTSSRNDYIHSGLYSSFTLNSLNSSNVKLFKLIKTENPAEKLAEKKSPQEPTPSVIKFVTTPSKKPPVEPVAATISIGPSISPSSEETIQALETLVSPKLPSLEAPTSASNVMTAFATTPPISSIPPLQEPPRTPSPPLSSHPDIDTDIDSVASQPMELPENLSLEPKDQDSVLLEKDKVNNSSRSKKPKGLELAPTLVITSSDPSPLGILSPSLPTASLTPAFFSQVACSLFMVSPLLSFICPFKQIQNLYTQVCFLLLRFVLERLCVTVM
The conditions noted are these: protein: recombinant; tags: N-terminal GST; dsDNA, one strand shown. The method in brief: as §1

The target in assay [7] is T4, ETV2 (Homo sapiens, UniProt O00321 1-342).
T4 sequence: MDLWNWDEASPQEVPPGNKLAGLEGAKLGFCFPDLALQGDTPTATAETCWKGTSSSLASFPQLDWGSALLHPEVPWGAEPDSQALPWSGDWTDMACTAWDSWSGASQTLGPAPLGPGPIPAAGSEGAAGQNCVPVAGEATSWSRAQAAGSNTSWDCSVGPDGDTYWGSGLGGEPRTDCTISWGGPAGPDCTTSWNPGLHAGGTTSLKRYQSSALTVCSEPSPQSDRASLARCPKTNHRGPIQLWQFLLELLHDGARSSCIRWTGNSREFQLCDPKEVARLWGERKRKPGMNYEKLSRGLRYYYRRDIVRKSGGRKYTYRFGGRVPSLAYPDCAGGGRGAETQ
The conditions noted are these: protein: recombinant; tags: N-terminal GST; dsDNA, one strand shown. The method in brief: as §1

The target of assay [8] is T5, ELF3 (Homo sapiens, UniProt P78545 1-371).
T5 sequence: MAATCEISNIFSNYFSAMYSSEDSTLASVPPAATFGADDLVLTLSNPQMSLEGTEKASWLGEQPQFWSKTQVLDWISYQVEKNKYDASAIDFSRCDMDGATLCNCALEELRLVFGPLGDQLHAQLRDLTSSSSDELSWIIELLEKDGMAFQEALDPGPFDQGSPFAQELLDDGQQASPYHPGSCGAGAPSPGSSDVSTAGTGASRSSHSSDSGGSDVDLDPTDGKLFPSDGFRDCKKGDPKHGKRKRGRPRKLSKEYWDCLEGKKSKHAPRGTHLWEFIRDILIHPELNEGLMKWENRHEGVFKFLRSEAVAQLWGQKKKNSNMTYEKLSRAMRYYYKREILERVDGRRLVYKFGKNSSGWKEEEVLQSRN
The settings on record: protein: recombinant; tags: N-terminal GST; dsDNA, one strand shown. The method in brief:
as §1

Assay [9] deals with CRX (Homo sapiens, UniProt O43186 1-299). The conditions noted are these: protein: recombinant; tags: N-terminal GST; dsDNA, one strand shown. Summed up:
as §1

Assay [10] deals with ETV1 (Homo sapiens, UniProt P50549 1-477). The settings on record: protein: recombinant; tags: N-terminal GST; dsDNA, one strand shown. The method in brief:
as §1

Assay [11] concerns the target T6, ERF (Homo sapiens, UniProt P50548 1-548).
T6 sequence: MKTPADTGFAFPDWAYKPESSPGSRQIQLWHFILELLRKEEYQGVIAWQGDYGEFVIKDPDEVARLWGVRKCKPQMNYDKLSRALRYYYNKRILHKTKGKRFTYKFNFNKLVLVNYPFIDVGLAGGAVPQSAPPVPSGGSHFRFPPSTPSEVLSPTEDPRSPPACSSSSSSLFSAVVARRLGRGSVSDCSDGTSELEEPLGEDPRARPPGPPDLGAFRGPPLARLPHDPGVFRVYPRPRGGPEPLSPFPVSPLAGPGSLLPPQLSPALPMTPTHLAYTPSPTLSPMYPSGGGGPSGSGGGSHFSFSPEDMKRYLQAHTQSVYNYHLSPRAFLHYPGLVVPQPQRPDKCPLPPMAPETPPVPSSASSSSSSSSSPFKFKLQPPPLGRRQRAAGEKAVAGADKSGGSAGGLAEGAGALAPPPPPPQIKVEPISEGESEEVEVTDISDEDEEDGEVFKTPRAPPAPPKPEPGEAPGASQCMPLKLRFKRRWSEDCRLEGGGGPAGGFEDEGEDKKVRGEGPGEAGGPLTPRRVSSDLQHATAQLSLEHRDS
The conditions noted are these: protein: recombinant; tags: N-terminal GST; dsDNA, one strand shown. The method in brief: as §1

The target in assay [12] is T7, ETV3L (Homo sapiens, UniProt Q6ZN32 1-361).
T7 sequence: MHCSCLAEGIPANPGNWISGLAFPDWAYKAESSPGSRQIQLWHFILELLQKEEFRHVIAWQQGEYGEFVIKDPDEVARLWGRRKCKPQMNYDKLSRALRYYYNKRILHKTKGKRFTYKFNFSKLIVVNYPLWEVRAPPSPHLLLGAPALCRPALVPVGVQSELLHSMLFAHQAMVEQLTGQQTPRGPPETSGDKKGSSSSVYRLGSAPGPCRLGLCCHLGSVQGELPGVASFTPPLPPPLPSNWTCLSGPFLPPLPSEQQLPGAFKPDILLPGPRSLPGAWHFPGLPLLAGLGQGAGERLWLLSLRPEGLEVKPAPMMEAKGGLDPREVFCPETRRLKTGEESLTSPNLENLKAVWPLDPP
The conditions noted are these: protein: recombinant; tags: N-terminal GST; dsDNA, one strand shown. Summed up: as §1

For assay [13], the target named is T8, ETS2 (Homo sapiens, UniProt P15036 1-469).
T8 sequence: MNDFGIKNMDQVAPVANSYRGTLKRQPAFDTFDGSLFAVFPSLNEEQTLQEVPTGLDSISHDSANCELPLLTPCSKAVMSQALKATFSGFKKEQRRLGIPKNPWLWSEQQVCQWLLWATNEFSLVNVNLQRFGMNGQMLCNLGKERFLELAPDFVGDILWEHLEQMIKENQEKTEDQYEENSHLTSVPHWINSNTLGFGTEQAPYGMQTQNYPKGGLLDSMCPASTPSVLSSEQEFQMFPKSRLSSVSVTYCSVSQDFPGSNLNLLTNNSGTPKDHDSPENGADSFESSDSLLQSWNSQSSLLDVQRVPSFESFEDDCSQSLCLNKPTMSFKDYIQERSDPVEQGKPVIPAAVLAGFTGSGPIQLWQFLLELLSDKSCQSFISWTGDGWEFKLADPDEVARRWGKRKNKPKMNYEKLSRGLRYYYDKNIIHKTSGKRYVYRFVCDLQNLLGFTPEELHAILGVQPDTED
The conditions noted are these: protein: recombinant; tags: N-terminal GST; dsDNA, one strand shown. The method in brief:
as §1

Assay [14] has as its target T9, SPDEF (Homo sapiens, UniProt O95238 1-335).
T9 sequence: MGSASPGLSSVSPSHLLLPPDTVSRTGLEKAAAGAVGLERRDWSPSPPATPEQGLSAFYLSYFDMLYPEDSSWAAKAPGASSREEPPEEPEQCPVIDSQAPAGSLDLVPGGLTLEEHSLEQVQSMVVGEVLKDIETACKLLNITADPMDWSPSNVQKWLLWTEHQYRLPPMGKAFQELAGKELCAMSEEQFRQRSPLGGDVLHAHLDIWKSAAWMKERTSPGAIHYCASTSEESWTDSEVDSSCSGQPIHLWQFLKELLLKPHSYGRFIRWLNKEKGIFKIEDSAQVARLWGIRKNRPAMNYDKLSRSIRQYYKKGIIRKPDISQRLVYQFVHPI
The conditions noted are these: protein: recombinant; tags: N-terminal GST; dsDNA, one strand shown. Summed up:
as §1

Assay [15] concerns the target T10, ETV7 (Homo sapiens, UniProt Q9Y603 1-341).
T10 sequence: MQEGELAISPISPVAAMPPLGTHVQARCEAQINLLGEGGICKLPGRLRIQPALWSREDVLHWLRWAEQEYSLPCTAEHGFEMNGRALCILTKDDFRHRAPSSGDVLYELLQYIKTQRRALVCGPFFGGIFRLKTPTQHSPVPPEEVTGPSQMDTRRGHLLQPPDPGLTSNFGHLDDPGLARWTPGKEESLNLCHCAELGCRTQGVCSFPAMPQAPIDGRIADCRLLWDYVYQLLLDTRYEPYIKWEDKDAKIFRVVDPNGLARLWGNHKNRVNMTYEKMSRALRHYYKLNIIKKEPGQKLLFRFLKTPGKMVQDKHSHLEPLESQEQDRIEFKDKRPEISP
The settings on record: protein: recombinant; tags: N-terminal GST; dsDNA, one strand shown. Summed up: as §1

Assay [16] has as its target T11, ELF5 (Homo sapiens, UniProt Q9UKW6-2 1-255).
T11 sequence: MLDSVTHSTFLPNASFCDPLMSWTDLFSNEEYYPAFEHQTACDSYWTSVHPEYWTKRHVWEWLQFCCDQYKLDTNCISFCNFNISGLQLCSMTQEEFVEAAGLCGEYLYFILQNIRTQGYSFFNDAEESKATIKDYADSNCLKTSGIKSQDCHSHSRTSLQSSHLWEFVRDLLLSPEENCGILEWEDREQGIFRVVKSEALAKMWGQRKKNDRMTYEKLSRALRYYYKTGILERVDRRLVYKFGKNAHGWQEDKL
The conditions noted are these: protein: recombinant; tags: N-terminal GST; dsDNA, one strand shown. Summed up:
as §1

The target in assay [17] is T12, ETV3 (Homo sapiens, UniProt P41162-2 1-143).
T12 sequence: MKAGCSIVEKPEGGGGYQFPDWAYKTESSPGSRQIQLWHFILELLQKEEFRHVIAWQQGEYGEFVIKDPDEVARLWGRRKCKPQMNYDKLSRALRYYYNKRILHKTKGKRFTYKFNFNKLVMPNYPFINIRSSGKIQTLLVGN
The conditions noted are these: protein: recombinant; tags: N-terminal GST; dsDNA, one strand shown. Summed up:
as §1

The target of assay [18] is ETV6 (Homo sapiens, UniProt P41212 1-452). The settings on record: protein: recombinant; tags: N-terminal GST; dsDNA, one strand shown. The method in brief: as §1
Sequence of ETV6 (P41212 whole entry): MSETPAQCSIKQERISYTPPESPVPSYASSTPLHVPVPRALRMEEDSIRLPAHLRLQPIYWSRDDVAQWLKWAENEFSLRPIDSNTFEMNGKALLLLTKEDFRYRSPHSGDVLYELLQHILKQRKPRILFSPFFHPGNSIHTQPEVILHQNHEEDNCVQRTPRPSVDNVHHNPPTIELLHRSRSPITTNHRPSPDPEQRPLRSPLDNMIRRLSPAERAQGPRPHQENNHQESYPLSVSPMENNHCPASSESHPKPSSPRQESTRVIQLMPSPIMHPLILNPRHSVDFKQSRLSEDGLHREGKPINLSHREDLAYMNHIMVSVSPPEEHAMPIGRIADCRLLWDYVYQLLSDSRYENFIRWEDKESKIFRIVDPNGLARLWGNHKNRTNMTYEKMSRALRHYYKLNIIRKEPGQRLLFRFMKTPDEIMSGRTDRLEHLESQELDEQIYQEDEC

Sequence of ELF4 (Q99607 whole entry): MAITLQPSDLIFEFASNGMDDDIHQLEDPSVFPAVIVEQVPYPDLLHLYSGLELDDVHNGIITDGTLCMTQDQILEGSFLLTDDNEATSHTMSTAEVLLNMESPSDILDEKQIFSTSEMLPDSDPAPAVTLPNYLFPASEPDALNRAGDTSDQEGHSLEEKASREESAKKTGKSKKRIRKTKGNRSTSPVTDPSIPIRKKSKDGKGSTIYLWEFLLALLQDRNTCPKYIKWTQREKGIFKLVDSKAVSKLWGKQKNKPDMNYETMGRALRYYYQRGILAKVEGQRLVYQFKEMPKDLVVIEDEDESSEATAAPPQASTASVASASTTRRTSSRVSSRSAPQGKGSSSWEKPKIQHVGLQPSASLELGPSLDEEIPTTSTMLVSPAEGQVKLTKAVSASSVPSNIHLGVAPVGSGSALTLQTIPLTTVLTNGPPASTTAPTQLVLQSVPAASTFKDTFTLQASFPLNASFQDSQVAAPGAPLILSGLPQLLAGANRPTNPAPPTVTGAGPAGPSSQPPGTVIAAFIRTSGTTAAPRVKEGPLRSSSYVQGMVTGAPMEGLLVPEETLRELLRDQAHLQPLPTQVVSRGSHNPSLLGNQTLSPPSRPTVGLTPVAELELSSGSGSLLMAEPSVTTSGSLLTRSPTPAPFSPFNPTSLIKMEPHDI
Sequence of CRX (O43186 whole entry): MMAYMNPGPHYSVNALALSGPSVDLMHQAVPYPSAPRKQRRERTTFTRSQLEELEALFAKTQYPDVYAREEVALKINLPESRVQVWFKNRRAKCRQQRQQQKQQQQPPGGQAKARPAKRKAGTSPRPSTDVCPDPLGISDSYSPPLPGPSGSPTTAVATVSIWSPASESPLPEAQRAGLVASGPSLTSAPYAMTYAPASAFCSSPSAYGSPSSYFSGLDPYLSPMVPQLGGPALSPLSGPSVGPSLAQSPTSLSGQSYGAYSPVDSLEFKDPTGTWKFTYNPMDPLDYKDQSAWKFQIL
Sequence of ETV1 (P50549 whole entry): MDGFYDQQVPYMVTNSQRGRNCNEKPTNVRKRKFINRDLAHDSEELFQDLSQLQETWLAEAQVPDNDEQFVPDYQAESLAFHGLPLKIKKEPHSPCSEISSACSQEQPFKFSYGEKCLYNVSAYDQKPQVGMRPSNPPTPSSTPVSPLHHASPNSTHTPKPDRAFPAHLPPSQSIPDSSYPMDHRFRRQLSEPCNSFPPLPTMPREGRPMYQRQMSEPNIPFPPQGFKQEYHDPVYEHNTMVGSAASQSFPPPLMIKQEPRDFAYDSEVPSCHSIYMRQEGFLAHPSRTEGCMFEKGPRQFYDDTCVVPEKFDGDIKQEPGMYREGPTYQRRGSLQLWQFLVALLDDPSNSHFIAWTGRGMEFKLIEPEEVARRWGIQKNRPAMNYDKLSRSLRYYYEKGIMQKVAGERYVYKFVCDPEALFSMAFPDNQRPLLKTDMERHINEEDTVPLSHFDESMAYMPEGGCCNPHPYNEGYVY
Sequence of ETV5 (P41161 whole entry): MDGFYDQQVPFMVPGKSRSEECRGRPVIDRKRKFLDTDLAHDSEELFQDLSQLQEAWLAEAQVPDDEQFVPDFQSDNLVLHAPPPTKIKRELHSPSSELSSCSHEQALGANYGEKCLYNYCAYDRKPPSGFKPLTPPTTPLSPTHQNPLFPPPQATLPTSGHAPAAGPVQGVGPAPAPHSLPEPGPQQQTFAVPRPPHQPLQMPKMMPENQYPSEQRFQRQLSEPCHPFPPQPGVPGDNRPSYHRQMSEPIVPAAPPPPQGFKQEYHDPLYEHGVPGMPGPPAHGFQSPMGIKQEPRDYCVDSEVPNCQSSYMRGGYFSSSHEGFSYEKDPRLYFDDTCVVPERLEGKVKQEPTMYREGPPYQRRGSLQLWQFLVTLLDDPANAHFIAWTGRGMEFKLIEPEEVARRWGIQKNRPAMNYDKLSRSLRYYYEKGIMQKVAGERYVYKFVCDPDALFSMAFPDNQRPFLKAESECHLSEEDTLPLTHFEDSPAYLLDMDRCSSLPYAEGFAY

Regarding ATATCT, the binding signal was 1.15 fold enrichment (6-mer frequency, TF over GST control) in assay [1]; 1.1 fold enrichment (6-mer frequency, TF over GST control) in assay [2]; 1.26 fold enrichment (6-mer frequency, TF over GST control) in assay [3]; 1.1 fold enrichment (6-mer frequency, TF over GST control) in assay [4]; 1.17 fold enrichment (6-mer frequency, TF over GST control) in [5]; 1.2 fold enrichment (6-mer frequency, TF over GST control) in [6]. The binding signal was 1.3 fold enrichment (6-mer frequency, TF over GST control) in assay [7]; 1.21 fold enrichment (6-mer frequency, TF over GST control) in assay [8]; 1.39 fold enrichment (6-mer frequency, TF over GST control) in assay [9]; 1.16 fold enrichment (6-mer frequency, TF over GST control) in assay [10]; 1.23 fold enrichment (6-mer frequency, TF over GST control) in [11]; 1.21 fold enrichment (6-mer frequency, TF over GST control) in [12]. For the same sequence, the binding signal in assay [13] is 1.17 fold enrichment (6-mer frequency, TF over GST control); in assay [14], 1.22 fold enrichment (6-mer frequency, TF over GST control); in assay [15] it was 1.2 fold enrichment (6-mer frequency, TF over GST control); in assay [16], 1.18 fold enrichment (6-mer frequency, TF over GST control); in [17], 1.19 fold enrichment (6-mer frequency, TF over GST control); in assay [18] it was 1.14 fold enrichment (6-mer frequency, TF over GST control).
